A number with no mark means an inactive call. Results filed as inconclusive are left out. Where a call stands in place of a potency, no number is given. Active and inactive are the calls of the source. The call rests on the fitted dose curve; in most records, active means well fitted curve in the direction sought with a large enough effect; inconclusive means small, poorly fitted or top-dose-only effect, or another doubt; inactive means no such curve, though single readings can be large; an effect the other way counts as inactive or inconclusive.
Assays:
[1] = test system: Zika virus NS2B-NS3 protease; assay: Primary screen GU AMC qHTS for Zika virus inhibitors (AID 1347154); further: nearly all actives have a fitted effect of over 70% in size
Method in brief: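 Unlinked Zika NS2B hydrophilic domain/NS3 protease domain noncovalent complex (25 nM final) in 10 mM Tris-HCl pH 8.0, 0.01% Tween 20, with AMC peptide substrate. Fluorescence (ex 340, em 450 nm) change over 15 min, room temperature; percent inhibition fitted to 4-parameter Hill equation.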

[2] = test system: Zika virus NS2B-NS3 protease (linked construct); assay: Primary screen NINDS Rhodamine qHTS for Zika virus inhibitors (AID 1347160); further: nearly all actives have a fitted effect of over 55% in size; further: potency means the concentration at half of the fitted maximal effect
Method in brief: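 Purified NS2B-NS3 protease with the NS2B hydrophilic domain joined by a flexible linker (25 nM) in 10 mM Tris-HCl pH 8.0, 0.01% Tween 20, preincubated 15 min at RT with compound; Rhodamine110 peptide substrate 1.5 µM; fluorescence change over 15 min; 4-parameter Hill fit.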

[3] = qHTS to identify inhibitors of the type 1 interferon - major histocompatibility complex class I in skeletal muscle: primary screen against the NCATS Mechanism Interrogation Plate v5.0 (MIPE) Libary (AID 1347411); further: nearly all actives have a fitted effect of over 65% in size; further: potency means the concentration at half of the fitted maximal effect
Method in brief: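 Luminescence from HiBiT-tagged endogenous HLA-B*08:01 served as the MHC class I read-out. CRISPR-engineered C25cl48 human myoblasts received 4.0 ng/ml IFN-beta plus compound for 24 hrs, with an 11-point, 1:3 series topping at 46 uM final.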

[4] = qHTS to identify inhibitors of the type 1 interferon - major histocompatibility complex class I in skeletal muscle: primary screen against the NCATS Pharmaceutical Collection (AID 1347407);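 further: luminescence of HiBiT knocked into endogenous HLA-B as interferon-induced MHC class I level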
Method in brief: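 Luminescence from HiBiT-tagged endogenous HLA-B*08:01 served as the read-out of IFN-beta-induced MHC class I in CRISPR-engineered C25cl48 myoblasts. Cells received 4 ng/ml IFN-beta plus compound (high final 46 uM, […]) for 24 h.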

[5] = target: Protein phosphatase 1D (Homo sapiens) (UniProt O15297); assay: RapidFire Mass Spectrometry qHTS Assay for Modulators of WT P53-Induced Phosphatase 1 (WIP1) (AID 1347424);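 further: amount of dephosphorylated VEPPL-S-QETFS peptide product formed by WIP1; series mostly up to about 63 µM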
Chain of Protein phosphatase 1D (Homo sapiens) (O15297 whole entry, looked up): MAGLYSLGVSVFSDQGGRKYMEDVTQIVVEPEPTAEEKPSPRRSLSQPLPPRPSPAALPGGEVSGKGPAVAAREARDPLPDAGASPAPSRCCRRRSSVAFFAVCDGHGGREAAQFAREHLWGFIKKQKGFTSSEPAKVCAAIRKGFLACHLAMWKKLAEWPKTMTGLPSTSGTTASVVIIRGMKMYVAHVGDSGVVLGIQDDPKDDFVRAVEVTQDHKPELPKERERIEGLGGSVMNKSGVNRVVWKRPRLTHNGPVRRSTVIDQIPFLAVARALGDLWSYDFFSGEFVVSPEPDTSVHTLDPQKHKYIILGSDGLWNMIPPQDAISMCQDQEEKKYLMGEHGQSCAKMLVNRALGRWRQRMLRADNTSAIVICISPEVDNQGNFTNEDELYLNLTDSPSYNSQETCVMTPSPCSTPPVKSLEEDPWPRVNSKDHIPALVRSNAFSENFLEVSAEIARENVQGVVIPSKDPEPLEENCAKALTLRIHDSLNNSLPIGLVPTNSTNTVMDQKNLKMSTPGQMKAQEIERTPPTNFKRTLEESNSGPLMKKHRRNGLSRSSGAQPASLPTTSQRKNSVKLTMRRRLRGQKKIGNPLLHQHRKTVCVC
Method in brief: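 WIP1 (10 nM final) was preincubated 1 h at room temperature with compounds in Tris-HCl pH 7.5, 30 mM MgCl2, TCEP, EGTA, BSA; 2 uM VEPPL-pS-QETFS phosphopeptide was added for 5 min, quenched with formic acid, and dephosphorylated product quantified by RapidFire MS.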

[6] = target: Protein phosphatase 1D (Homo sapiens) (UniProt O15297); assay: Rhodamine-PBP qHTS Assay for Modulators of WT P53-Induced Phosphatase 1 (WIP1) (AID 1347425)
Method in brief: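 WIP1 (5 nM final) was preincubated with compound for 1 hour at room temperature. It then dephosphorylated 10 uM VEPPL-pS-QETFS peptide in Tris-HCl pH 7.5 with 30 mM MgCl2. Released Pi was detected by 10 uM Rh-PBP fluorescence (ex 525/em 598 nm) read at 1-min intervals for 11 min, as delta f1 - f0.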

[7] = qHTS for inhibitors of adenylyl cyclases using a fission yeast platform: a pilot screen against the NCATS LOPAC library (AID 1347410)
Method in brief: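 Fission yeast qHTS: CHP2027 cells (AC9-GNAS-PDE4D2, fbp1-GFP), 5x10^6 cells/mL working density, EMM + His/Lys/Ura; LOPAC at up to 57 µM final; 18 h dark, 30C; GFP by laser cytometry. DPI positive control, DMSO vehicle.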

[8] = target: Lysine-specific demethylase 5B (Homo sapiens) (UniProt Q9UGL1); assay: Optimization screen for KDM5B Histone Demethylases FDH coupled qHTS against the LOPAC library (AID 1347166)
Chain of Lysine-specific demethylase 5B (Homo sapiens) (Q9UGL1 whole entry, looked up): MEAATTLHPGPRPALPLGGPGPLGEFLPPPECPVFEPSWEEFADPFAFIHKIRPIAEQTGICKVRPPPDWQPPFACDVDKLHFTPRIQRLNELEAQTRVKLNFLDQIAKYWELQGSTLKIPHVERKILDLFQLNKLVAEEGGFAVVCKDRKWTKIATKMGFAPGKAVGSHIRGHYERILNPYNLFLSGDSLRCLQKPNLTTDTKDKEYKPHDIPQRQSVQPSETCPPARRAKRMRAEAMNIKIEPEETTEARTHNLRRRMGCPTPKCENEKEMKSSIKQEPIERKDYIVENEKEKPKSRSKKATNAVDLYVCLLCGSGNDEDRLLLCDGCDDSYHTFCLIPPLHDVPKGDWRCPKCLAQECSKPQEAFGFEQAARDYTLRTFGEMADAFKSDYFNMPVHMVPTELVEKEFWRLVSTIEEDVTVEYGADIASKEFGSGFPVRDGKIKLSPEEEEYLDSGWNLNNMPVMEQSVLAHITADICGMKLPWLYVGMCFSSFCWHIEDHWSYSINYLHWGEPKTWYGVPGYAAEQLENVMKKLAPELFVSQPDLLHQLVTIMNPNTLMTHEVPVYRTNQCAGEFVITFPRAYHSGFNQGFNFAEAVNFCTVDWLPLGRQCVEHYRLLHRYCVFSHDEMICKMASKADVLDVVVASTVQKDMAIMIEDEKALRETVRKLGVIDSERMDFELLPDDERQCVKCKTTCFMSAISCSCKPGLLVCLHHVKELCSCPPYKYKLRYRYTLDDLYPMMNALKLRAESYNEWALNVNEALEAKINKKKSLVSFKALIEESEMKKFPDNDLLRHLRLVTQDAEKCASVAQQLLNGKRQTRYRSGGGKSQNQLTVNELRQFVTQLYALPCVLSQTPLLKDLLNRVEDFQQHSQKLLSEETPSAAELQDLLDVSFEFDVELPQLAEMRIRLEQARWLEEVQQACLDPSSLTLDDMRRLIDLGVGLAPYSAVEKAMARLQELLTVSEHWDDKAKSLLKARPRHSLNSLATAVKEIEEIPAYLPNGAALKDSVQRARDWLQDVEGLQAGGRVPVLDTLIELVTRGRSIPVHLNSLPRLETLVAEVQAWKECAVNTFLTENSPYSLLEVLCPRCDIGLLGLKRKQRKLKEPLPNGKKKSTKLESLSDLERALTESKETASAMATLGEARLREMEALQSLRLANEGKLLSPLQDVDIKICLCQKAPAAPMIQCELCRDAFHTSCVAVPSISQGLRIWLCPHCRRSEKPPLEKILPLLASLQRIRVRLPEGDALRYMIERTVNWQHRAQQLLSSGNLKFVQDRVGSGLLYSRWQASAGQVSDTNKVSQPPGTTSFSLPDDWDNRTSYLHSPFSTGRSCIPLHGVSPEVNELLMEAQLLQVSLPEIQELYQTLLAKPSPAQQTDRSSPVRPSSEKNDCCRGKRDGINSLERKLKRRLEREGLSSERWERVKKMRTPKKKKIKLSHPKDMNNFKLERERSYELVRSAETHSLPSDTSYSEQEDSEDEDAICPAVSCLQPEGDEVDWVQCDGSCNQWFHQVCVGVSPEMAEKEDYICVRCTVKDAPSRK
Method in brief: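 KDM5BDeltaAP (200nM final) preincubated 10 min with compound, then 12.5uM H3K4Me3, 25uM a-ketoglutarate, ascorbate, Fe(II), NAD+ and FDH added; 50mM HEPES pH 7.5, 0.01% Tween-20. NADH fluorescence (340/450 nm) change over 30 min, room temperature.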

[9] = test system: Zika virus NS2B-NS3 protease (unlinked complex); assay: Primary screen GU Rhodamine qHTS for Zika virus inhibitors: Unlinked NS2B-NS3 protease assay (AID 1347159); further: nearly all actives have a fitted effect of over 60% in size
Method in brief: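 Noncovalent NS2B hydrophilic domain/NS3 protease complex (25 nM final) in 10 mM Tris-HCl pH 8.0, 0.01% Tween 20, preincubated 15 min with compounds (up to 114 microM), then 1.5 microM Rhodamine110 substrate. Fluorescence change over 15 min fitted to 4-parameter Hill.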

## COC(=O)N1CCN(Cc2cccc(NC(=O)Nc3ccc(C)nc3)c2F)CC1
[1]
  Potency: inactive
[2]
  Potency: inactive
[3]
  Potency: inactive

## OC[C@H]1O[C@@H](OCCc2ccc(O)cc2)[C@H](O)[C@@H](O)[C@H]1O
[1]
  Potency: inactive
[4]
  outcome: inactive
[5]
  Potency: inactive
[6]
  outcome: inactive

## CC1(COc2ccc3c(c2)ncn3-c2ccc3cccc(N4CCC(N)CC4)c3n2)COC1
[1]
  Potency: inactive
[2]
  Potency: inactive

## Cc1nc2c([nH]1)CCN(C(=O)c1ccc(NC(=O)c3ccccc3-c3ccccc3)cc1)c1ccccc1-2
[1]
  Potency: inactive
[2]
  Potency: inactive
[3]
  Potency: inactive

## N#Cc1ccc(Oc2ccc3c(c2)COB3O)cc1
[1]
  Potency: inactive
[2]
  Potency: inactive
[3]
  Potency: inactive

## CNc1nc(Nc2ccc(C(=O)N3CCOCC3)cc2OC)ncc1Cl
[1]
  Potency: inactive
[2]
  Potency: inactive
[3]
  Potency: inactive

## CC[C@@H]([C@H](C)O)n1ncn(-c2ccc(N3CCN(c4ccc(OCC5CO[C@@](Cn6cncn6)(c6ccc(F)cc6F)C5)cc4)CC3)cc2)c1=O (some centres not stated)
[1]
  Potency: inactive
[3]
  Potency: inactive

## Nc1ncnc2c1ncn2[C@@H]1O[C@H](CO)[C@@H](O)[C@@H]1O
[1]
  Potency: inactive
[3]
  Potency: inactive

## O=C(Nc1ccc(OC(F)(F)F)cc1)c1sccc1NCc1ccnc2ccccc12
[1]
  Potency: inactive
[2]
  Potency: inactive
[3]
  Potency: inactive

## C=CCc1cccc(C=NNC(=O)CN2CCN(Cc3ccccc3)CC2)c1O
[1]
  Potency: inactive
[7]
  outcome: inactive

## COC(=O)[C@H](c1ccccc1Cl)N1CCc2sccc2C1
[1]
  Potency: inactive
[3]
  Potency: inactive

## Cc1cnc(Nc2cccc(CN3CCOCC3)c2)nc1Nc1cccc(S(=O)(=O)NC(C)(C)C)c1
[1]
  Potency: inactive
[2]
  Potency: inactive

## CC[C@H](CC#N)OC(=O)N[C@@H](C)c1cccc(NC(=O)Nc2ccc(-c3cnco3)c(OC)c2)c1
[1]
  Potency: inactive
[2]
  Potency: inactive

## Cc1cccc2c1CC[C@H](CN1CCC(c3c(Cl)cccc3Cl)CC1)C[C@@H]2O
[1]
  Potency: inactive
[2]
  Potency: inactive

## Cc1cc2c(cc1C1(c3ccc(C(=O)O)cn3)CC1)C(C)(C)CCC2(C)C
[1]
  Potency: inactive
[2]
  Potency: 14.1 µM (active)

## O=c1[nH]nc(OCCCc2ccc(Cl)cc2)c(NCc2cccnc2)c1Br
[1]
  Potency: inactive
[2]
  Potency: inactive
[3]
  Potency: inactive

## C[C@H]1O[C@@H](n2cc(F)c(=O)[nH]c2=O)[C@H](O)[C@H]1O
[1]
  Potency: inactive
[8]
  outcome: inactive

## O=C(O)CCNc1cc(N2CCc3ccccc3CC2)nc(-c2ccccn2)n1
[1]
  Potency: inactive
[2]
  activity change, negative = inhibition: -4.33% [at 10.7 µM]
[3]
  Potency: inactive

## COc1ccnc(CS(=O)c2nc3ccc(OC(F)F)cc3[nH]2)c1OC (configuration not stated)
[1]
  Potency: inactive
[4]
  outcome: inactive
[5]
  Potency: inactive
[6]
  outcome: inactive

## COc1ccc(CCC(=O)Nc2nc3ccc(Cl)cc3s2)cc1OC
[1]
  Potency: inactive
[2]
  Potency: inactive
[3]
  Potency: inactive

## CN1c2ccccc2C(=O)N2CCc3c([nH]c4ccccc34)C21 (configuration not stated)
[1]
  Potency: inactive
[2]
  Potency: inactive

## CCC(c1ccc(O)cc1)C(CC)c1ccc(O)cc1 (configuration not stated)
[1]
  Potency: inactive
[3]
  Potency: inactive

## CC1CCN(c2cc(N3CCN(C)CC3)ccc2NC(=O)c2cc(C#N)c[nH]2)CC1
[1]
  Potency: inactive
[2]
  Potency: inactive

## COc1cc2nccc(Oc3ccc(NC(=O)Nc4cc(C)on4)c(Cl)c3)c2cc1OC
[1]
  Potency: inactive
[2]
  Potency: inactive
[3]
  Potency: 13.1 µM (active)

## O=C(c1ccc(C(=O)N2CCC(N3CCCC3)CC2)c(Nc2ccccc2)c1)N1CCC(N2CCCC2)CC1
[1]
  Potency: inactive
[2]
  Potency: inactive
[3]
  Potency: inactive

## NC(=O)c1ccc(N(C(N)=O)c2c(F)cccc2F)nc1-c1ccc(F)cc1F
[1]
  Potency: inactive
[2]
  Potency: inactive
[3]
  Potency: inactive

## CCN1CCC(n2cc(CNc3cc(Cl)c4ncc(C#N)c(Nc5ccc(F)c(Cl)c5)c4c3)nn2)CC1
[1]
  Potency: inactive
[2]
  Potency: inactive

## CCCCC(F)(F)[C@@]1(O)CC[C@H]2[C@H](CC(=O)[C@@H]2CCCCCCC(=O)O)O1
[1]
  Potency: inactive
[2]
  Potency: inactive
[3]
  Potency: inactive

## COc1cc2ncnc(Nc3cc(Br)c(O)c(Br)c3)c2cc1OC
[1]
  Potency: inactive
[2]
  Potency: inactive

## CN(C)c1nc(Cc2ccc(NC(=O)c3ccc(C(F)(F)F)cc3)cc2)nc(N(C)C)c1CC(=O)O
[9]
  Potency: inactive
[2]
  Potency: inactive

## Cc1cccc(Nc2nc(N[C@@H]3CCCC[C@H]3N)ncc2C(N)=O)c1
[1]
  Potency: inactive
[3]
  Potency: 13.1 µM (active)

## O=C(O)C1=CC(O)C(O)[C@H](O)C1 (some centres not stated)
[1]
  Potency: inactive
[3]
  Potency: inactive

## CCOC(=O)N1c2ccc(C(F)(F)F)cc2[C@@H](N(Cc2cc(C(F)(F)F)cc(C(F)(F)F)c2)C(=O)OC)C[C@H]1CC
[1]
  Potency: inactive
[3]
  Potency: inactive

## CCCCC[C@H](O)C=C[C@H]1[C@H](O)CC(=O)[C@H]1CC=CCCCC(=O)O
[1]
  Potency: inactive
[5]
  Potency: inactive
[6]
  outcome: inactive

## CCOc1ccccc1N=Nc1c(C)[nH]n(-c2nc(-c3ccccc3)cs2)c1=O
[1]
  Potency: inactive
[3]
  Potency: inactive

Source: PubChem BioAssay (NCATS)
